The record followed here is PubChem BioAssay (NCATS).

Values without a mark were called inactive. No rule for the calls is given here.
Potency is read from the fitted curve at half-maximal effect.

The subject of the experiment is HIV-1 nucleocapsid protein NCp7 (binding to TG oligonucleotide). Description: HIV Nucleocapsid (AID 346).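 Also: potency is for inhibitors that block NC binding and lower polarization.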 To be noted: HIV-1 NC / fluorescein-TGTGTGTG probe, fluorescence polarization. In a few lines: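 Reagents dispensed (10 nM TG4xF, 100 nM HIV-1 NC), plates spun, compounds pin-transferred, then incubated 1 hr at room temperature before FP imaging. Buffer: Hepes pH 7.5, 250mM NaCl, 1uM ZnCl2, 100 uM TCEP, 5 mM 2-mercaptoethanol.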
On the technique in general: In fluorescence polarisation assays a small probe gives low polarisation when free and higher when bound to something large.
As for `COc1ccc2[nH]cc(CCNc3ncnc4ccc(-c5ccccc5C#N)cc34)c2c1`, the Potency was > 20 µM.
On to `O=C(c1ccco1)N1CCC2(CCN(Cc3cc(C(F)(F)F)cc(C(F)(F)F)c3)CC2)CC1`, for which the Potency was > 20 µM.
Regarding `Cc1nc2cnc(Oc3ccccc3)nc2n(Cc2cccs2)c1=O`, the Potency was > 4 µM.
`COC(=O)N1CCC2(CCCN(Cc3ccccc3OC)C2)CC1`: the Potency is > 20 µM.
Consider `CC(=O)N1CCC2(CC1)CN(Cc1cc(C(F)(F)F)cc(C(F)(F)F)c1)C2`, for which the Potency was > 20 µM.
Turning to `O=c1c(-c2ccc(F)cc2)nc2cnc(N3CCOCC3)nc2n1-c1ccccc1`, the Potency was > 20 µM.
As for `Cc1nc2cnc(N(C)C)nc2n(C)c1=O`, the Potency is > 20 µM.
On to `COc1ccccc1-c1nccc(NC2CCNCC2)n1`, for which the Potency is > 20 µM.
`Fc1ccc(Nc2ccnc(-c3ccccc3C(F)(F)F)n2)cc1`: the Potency is > 20 µM.
In the case of `COc1cccc(Nc2ncc3nc(CCc4ccccc4)c(=O)n(C)c3n2)c1`, the Potency was > 4 µM.
Take `COCCn1c(=O)c(CCc2ccccc2)nc2cnc(Nc3ccccc3)nc21`: the Potency was > 20 µM.
For the compound `CS(=O)(=O)Nc1cccc(-c2cc(NCc3cccs3)ncn2)c1`, the Potency is > 20 µM.
Regarding `CNc1nc(-c2cccc(NS(C)(=O)=O)c2)nc2ccccc12`, the Potency was > 20 µM.
Regarding `COc1ccccc1CNc1cc(-c2ccccc2Cl)ncn1`, the Potency was > 20 µM.
Regarding `Cc1cnc(CNc2ccnc(-c3cccc(C#N)c3)n2)cn1`, the Potency was > 20 µM.
For `c1ccc(-c2cccc(N3CC[C@@]4(CCCNC4)C3)c2)cc1`, the Potency was > 20 µM.
The figure for `COCCn1c(=O)c(-c2ccc(F)cc2)nc2cnc(OC)nc21` is > 20 µM; for `CS(=O)(=O)N1CCC2(CCN(Cc3nccs3)CC2)CC1` it is > 20 µM; for `Cc1noc(C)c1-c1nccc(NC2CC2)n1` it is > 20 µM.
Regarding `CCNc1ncc2nc(C)c(=O)n(CCOC)c2n1`, the Potency was > 20 µM.
For `COc1ccccc1-c1nc(NCc2cnc(C)cn2)c2ccccc2n1`, the Potency was > 20 µM.
Consider `COCCn1c(=O)c(-c2ccc(Cl)cc2)nc2cnc(N3CCOCC3)nc21`, for which the Potency is > 20 µM.
For the compound `CN(Cc1ccco1)c1ncnc2ccc(-c3ccccc3Cl)cc12`, the Potency is > 20 µM.
As for `Cc1noc(C)c1-c1nc(N(C)Cc2ccco2)c2ccccc2n1`, the Potency is > 20 µM.
For the compound `COCCn1c(=O)c(-c2ccc(OC)cc2)nc2cnc(Oc3ccc(OC)cc3)nc21`, the Potency was > 20 µM.
In the case of `O=C(Oc1ccccc1)N1CCC2(CC1)CCN(c1ccccc1)CC2`, the Potency is > 20 µM.
Take `O=C(c1ccncc1)N1CCC2(CCCN(Cc3ccccc3)C2)CC1`: the Potency is > 20 µM.
On to `COc1ccccc1-c1cc(Nc2ccn[nH]2)ncn1`, for which the Potency is > 20 µM.
Consider `Cc1cnc(CNc2ncncc2-c2ccoc2)cn1`, for which the Potency is > 20 µM.
With `O=C(c1ccco1)N1CCC2(CCN(Cc3ccccc3)CC2)CC1`, the Potency is > 20 µM.
As to `O=C(c1csnn1)N1CCC[C@@]2(CCN(Cc3ccccc3)C2)C1`, the Potency was > 20 µM.
Take `N#CCCn1c(=O)c(-c2ccccc2)nc2cnc(Oc3cccc(Cl)c3)nc21`: the Potency is > 20 µM.
On to `O=C(c1cc(C(F)(F)F)cc(C(F)(F)F)c1)N1CCC2(CCCN(c3ccncc3)C2)CC1`, for which the Potency was > 20 µM.
Next, `Cc1ccccc1-c1nccc(NCc2cccnc2)n1`: > 20 µM; `Cc1ccccc1-c1ccc2ncnc(NC3CC3)c2c1`: > 20 µM.
On to `O=c1c(-c2cc(F)cc(F)c2)nc2cncnc2n1Cc1ccccc1`, for which the Potency is > 20 µM.
As for `O=C(Nc1ccccc1)N1CC2(CCN(C(=O)c3ccco3)CC2)C1`, the Potency was > 20 µM.
For the compound `COc1ccc(C(=O)N2CCC3(CCCN(c4cccc(-c5ccccc5)c4)C3)CC2)cc1`, the Potency was > 20 µM.
In the case of `COc1ccc(-c2nc3cnc(N4CCNCC4)nc3n(Cc3ccc(F)cc3)c2=O)cc1`, the Potency was > 20 µM.
Take `COCCn1c(=O)c(-c2cccs2)nc2cnc(OC)nc21`: the Potency was > 20 µM.
